PubChem BioAssay (Tox21)
Results filed as inconclusive are left out. Calls of active or inactive are those of the source. Unless noted, the call rests on the fitted dose curve; in most records, active means well fitted curve in the direction sought with a large enough effect in the repeat runs; inconclusive means weak or mixed curves; inactive means no such curve, though single readings can be large; an effect the other way counts as inactive or inconclusive.

How the values were obtained:
[1] = molecular target: Thyrotropin receptor (Homo sapiens) (UniProt P16473); test: qHTS assay to identify small molecule antagonists of the thyroid stimulating hormone receptor (TSHR) signaling pathway (AID 1259385; calls by dose curve; further: nearly all actives have a fitted effect of over 20% in size)
In short: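 Antagonist mode: compound-treated TSHR-expressing HEK293 cells were stimulated with 1.5 ng/mL TSH (final) in presence of Ro20-1724 for 30 min at RT. HTRF cAMP detection after 1 h; each compound tested at 15 concentrations, triplicate.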

[2] = qHTS assay to identify small molecule agonists of the estrogen receptor alpha (ER-alpha) signaling pathway in the presence of an antagonist - cell viability counter screen (AID 1259386);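 further: series mostly up to about 92 µM; cells exposed to compounds for 22 h at 37 °C before the viability read; nearly all actives have a fitted effect of over 30% in size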
In short: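 Using estrogen-depleted VM7Luc4E2 cells, the 15-concentration compound series was applied together with 10.0nM ICI-182,780 and incubated 22hr at 37C/5% CO2. Cell viability was then scored by CellTiter-Fluor.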

[3] = molecular target: Progesterone receptor (Homo sapiens) (UniProt P06401); test: qHTS assay to identify small molecule agonists of the progesterone receptor (PR) signaling pathway (AID 1346784; calls by dose curve; further: nearly all actives have a fitted effect of over 30% in size)
In short: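 Reporter assay, GripTite PR-UAS-bla HEK 293T cells: 16 hr exposure to DMSO-dissolved compounds at 37C, 5% CO2, in steroid-depleted (2% charcoal-stripped FBS) medium; beta-lactamase measured by FRET fluorescence.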

[4] = molecular target: Progesterone receptor (Homo sapiens) (UniProt P06401); test: qHTS assay to identify small molecule antagonists of the progesterone receptor (PR) signaling pathway (AID 1346795; active means well fitted inhibition curve with a large enough effect in the signal ratio in the repeat runs, not every such curve was filed as active; the % refers to the signal ratio)
In short: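 Stimulus R5020 at 1 nM final; cells HEK293T PR-UAS-bla; medium with 2% charcoal-stripped FBS; compound exposure 16 hr at 37C, 5% CO2; detection by FRET beta-lactamase substrate, 2 hr, room temperature.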

[5] = qHTS assay to identify small molecule antagonists of the progesterone receptor (PR) signaling pathway - cell viability counter screen (AID 1346798); further: series mostly up to about 92 µM; nearly all actives have a fitted effect of over 50% in size
In short: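 In the same plates used for the beta-lactamase readout, cell viability of compound- and R5020-treated PR-UAS-bla HEK293T cells (16 hr, 37C) was assessed by CellTiter-Glo luminescence.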

[6] = qHTS assay to identify small molecule agonists of the progesterone receptor (PR) signaling pathway - cell viability counter screen (AID 1346799; calls by dose curve; further: nearly all actives have a fitted effect of over 45% in size)
In short: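 Multiplexed viability read: CellTiter-Glo luminescence, 30 min RT, following LiveBLAzer FRET measurement on PR-UAS-bla HEK293T cells exposed to compounds 16 hr.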

[7] = qHTS assay to identify small molecule antagonists of the TGF-beta/Smad signaling pathway - cell viability counter screen (AID 1346824); further: nearly all actives have a fitted effect of over 50% in size
In short: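 Cytotoxicity counter-screen run in the same wells as the beta-lactamase Smad reporter read: CellTiter-Glo luminescence after 30 min at room temperature. HEK 293T SBE-bla cells had 5 hr compound exposure at 37 C with TGF-beta1 (0.25 ng/mL stock).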

[8] = qHTS assay to identify small molecule agonists of the TGF-beta/Smad signaling pathway - cell viability counter screen (AID 1346829); further: top concentration of the series differs between compounds; nearly all actives have a fitted effect of over 45% in size
In short: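 Compound-treated SBE-bla HEK 293T cells (5 hr, 37 C) were assessed for viability with CellTiter-Glo in parallel with the reporter read.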

[9] = qHTS assay to identify small molecule agonists of the TGF-beta/Smad signaling pathway (AID 1346859; active means well fitted activation curve with a large enough effect in the signal ratio in the repeat runs, not every such curve was filed as active; the % refers to the signal ratio; further: series mostly up to about 77 µM)
In short: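 Screening used HEK 293T SBE-bla cells at 4,000/well. Test agents: 5 hr, 37 C. Detection: FRET substrate, 2 hr RT, then excitation 405 nm with emissions at 460 and 530 nm.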

[10] = molecular target: Thyrotropin-releasing hormone receptor (Homo sapiens) (UniProt P34981); test: qHTS assay to identify small molecule antagonists of the thyrotropin-releasing hormone receptor (TRHR) signaling pathway (AID 1346877; active means well fitted inhibition curve with a large enough effect in the repeat runs, not every such curve was filed as active; further: series mostly up to about 51 µM)
In short: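 Calcium signal in dye-loaded TRHR/HEK293 cells; compounds added 5 min before TRH (1 nM final); fluorescence monitored 3 min at 1 s steps.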

Measured: Potency

Progesterone receptor (Homo sapiens), sequence (P06401 whole entry, looked up): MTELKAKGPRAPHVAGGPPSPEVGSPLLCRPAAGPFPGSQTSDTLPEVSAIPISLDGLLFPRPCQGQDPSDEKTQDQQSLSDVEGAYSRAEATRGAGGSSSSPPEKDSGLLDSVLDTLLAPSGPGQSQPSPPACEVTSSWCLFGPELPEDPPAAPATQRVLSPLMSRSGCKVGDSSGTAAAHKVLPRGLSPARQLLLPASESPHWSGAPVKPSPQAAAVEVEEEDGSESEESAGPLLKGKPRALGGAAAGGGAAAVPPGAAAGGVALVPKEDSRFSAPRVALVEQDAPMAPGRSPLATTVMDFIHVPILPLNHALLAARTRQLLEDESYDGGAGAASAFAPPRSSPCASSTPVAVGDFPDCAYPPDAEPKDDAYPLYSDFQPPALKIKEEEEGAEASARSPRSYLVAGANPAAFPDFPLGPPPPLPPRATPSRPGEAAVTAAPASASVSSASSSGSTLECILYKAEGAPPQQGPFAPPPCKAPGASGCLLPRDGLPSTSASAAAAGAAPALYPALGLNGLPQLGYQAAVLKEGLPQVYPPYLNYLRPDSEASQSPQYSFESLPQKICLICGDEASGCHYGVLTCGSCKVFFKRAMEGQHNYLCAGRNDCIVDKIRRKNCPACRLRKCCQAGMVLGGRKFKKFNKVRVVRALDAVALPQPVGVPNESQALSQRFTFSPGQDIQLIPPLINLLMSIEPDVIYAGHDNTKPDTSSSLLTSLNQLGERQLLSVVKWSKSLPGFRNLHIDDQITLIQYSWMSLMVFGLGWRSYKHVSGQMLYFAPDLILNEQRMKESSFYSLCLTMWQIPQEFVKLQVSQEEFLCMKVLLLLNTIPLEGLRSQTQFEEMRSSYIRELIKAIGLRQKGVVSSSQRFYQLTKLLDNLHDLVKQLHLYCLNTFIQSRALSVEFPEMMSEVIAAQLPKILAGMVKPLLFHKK
Thyrotropin receptor (Homo sapiens), sequence (P16473 whole entry, looked up): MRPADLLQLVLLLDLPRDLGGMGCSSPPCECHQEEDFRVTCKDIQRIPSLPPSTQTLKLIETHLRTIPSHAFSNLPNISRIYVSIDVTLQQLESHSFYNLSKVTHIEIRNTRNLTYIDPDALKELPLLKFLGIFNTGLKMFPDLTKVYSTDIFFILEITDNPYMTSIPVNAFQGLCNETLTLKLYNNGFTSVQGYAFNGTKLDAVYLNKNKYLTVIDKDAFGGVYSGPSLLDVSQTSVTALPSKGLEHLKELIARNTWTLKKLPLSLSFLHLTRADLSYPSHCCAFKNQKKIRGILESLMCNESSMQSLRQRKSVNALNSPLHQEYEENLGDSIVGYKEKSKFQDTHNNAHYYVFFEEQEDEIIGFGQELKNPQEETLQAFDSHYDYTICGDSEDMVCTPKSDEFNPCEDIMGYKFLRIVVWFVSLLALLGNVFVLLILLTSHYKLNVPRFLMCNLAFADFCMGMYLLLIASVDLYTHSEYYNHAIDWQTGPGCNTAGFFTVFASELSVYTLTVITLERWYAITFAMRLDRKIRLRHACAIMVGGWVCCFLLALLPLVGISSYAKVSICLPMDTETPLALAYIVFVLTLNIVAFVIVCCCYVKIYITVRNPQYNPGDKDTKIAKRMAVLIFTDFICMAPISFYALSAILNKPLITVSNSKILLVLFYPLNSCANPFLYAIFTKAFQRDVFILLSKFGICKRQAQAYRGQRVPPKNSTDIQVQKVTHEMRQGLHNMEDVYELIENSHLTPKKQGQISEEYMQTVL
Thyrotropin-releasing hormone receptor (Homo sapiens), sequence (P34981 whole entry, looked up): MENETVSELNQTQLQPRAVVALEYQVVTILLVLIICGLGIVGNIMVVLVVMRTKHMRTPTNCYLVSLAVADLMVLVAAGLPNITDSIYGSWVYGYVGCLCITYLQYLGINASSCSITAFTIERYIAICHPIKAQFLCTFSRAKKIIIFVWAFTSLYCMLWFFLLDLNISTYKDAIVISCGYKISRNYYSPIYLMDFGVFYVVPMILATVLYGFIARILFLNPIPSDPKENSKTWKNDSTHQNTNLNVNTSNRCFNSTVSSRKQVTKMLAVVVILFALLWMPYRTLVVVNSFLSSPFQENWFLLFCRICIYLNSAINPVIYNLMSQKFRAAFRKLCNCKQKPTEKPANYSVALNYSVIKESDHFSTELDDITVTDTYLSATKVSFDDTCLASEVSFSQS

COCCCOCCCOC
inactive: all assays above

CN(C)CCCSc1ccccc1NC(=O)/C=C/c1ccccc1
not listed: [6]
inactive: all other assays above

CC(=O)Nc1ccc(S(N)(=O)=O)cc1
not listed: [7]
inactive: all other assays above

CCOC(=O)[C@H](CCc1ccccc1)N[C@@H](C)C(=O)N1[C@H](C(=O)O)C[C@@H]2CCC[C@@H]21
inactive: all assays above

CC(NC(CCc1ccccc1)C(=O)O)C(=O)N1C(=O)N(C)CC1C(=O)O (stereo unspecified)
inactive: all assays above

CN(C)CCCNCCCN(C)C
not listed: [7]
inactive: all other assays above

Nc1nc2c(ncn2COC(CO)CO)c(=O)[nH]1
inactive: all assays above

C=CCCCCCCCCC=O
not listed: [5] | [6] | [10]
inactive: all other assays above

CN1C(=O)N(C)C(O)C1O (stereo unspecified)
inactive: all assays above

C/C=C(\C)C#N
inactive: all assays above

C=C1CC[C@H]2C[C@@H]1C2(C)C
not listed: [4]
inactive: all other assays above

Cc1cnc(NS(=O)(=O)c2ccc(N)cc2)nc1
inactive: all assays above

CN1N=C(C(N)=O)CCC1=O
not listed: [3] | [10]
inactive: all other assays above

Cc1c(NC(C)C)c(=O)n(-c2ccccc2)n1C
not listed: [4]
inactive: all other assays above

CC(C)NCCCC1(C(N)=O)c2ccccc2-c2ccccc21
inactive: all assays above

CCCN1CCCC[C@H]1C(=O)Nc1c(C)cccc1C
not listed: [4]
inactive: all other assays above

O=C(O)CCCc1ccccc1
not listed: [5]
inactive: all other assays above

COc1ccc2c(c1)c(CC(=O)OCC(=O)O)c(C)n2C(=O)c1ccc(Cl)cc1
not listed: [5] | [9]
inactive: all other assays above

COC(=O)[C@@H](N)Cc1ccc(O)c(O)c1
inactive: all assays above

CC(=O)OCC(CCn1cnc2cnc(N)nc21)COC(C)=O
not listed: [5]
inactive: all other assays above

Oc1ccc(C2CNCCc3c2cc(O)c(O)c3Cl)cc1 (stereo unspecified)
not listed: [3] | [10]
inactive: all other assays above

CN1CC(=O)NC1=N
inactive: all assays above

C[C@H]1C[C@@H](O)CC(C)(C)C1
not listed: [6]
inactive: all other assays above

C=C[Si](OC(=C)C)(OC(=C)C)OC(=C)C
inactive: all assays above

O=C(O)c1ccccc1OP(=O)(O)O
not listed: [6]
inactive: all other assays above
